Test results from PubChem BioAssay (NCI).
The panel holds about 83,000 compounds, 20% with a hit somewhere; the sample as a whole holds those more often.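 Treatment: one concentration, 48 hours, 96-well format. Scoring: percent growth, with anything below 10 considered active.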 Active and inactive are the calls of the source.

The molecules below were run on HOP-92 NSCLC (assay: NCI-60 one-dose screen, 48 h (100 = growth as untreated, 0 = no growth, -100 = all killed)). Conditions: 10 µM unless noted.
Description: Growth inhibition of the HOP-92 human Non-Small Cell Lung tumor cell line is measured as a screen for anti-cancer activity. Cells are grown in 96 well plates and exposed to the test compound for 48 hours. Compounds are tested at a single concentration, which is 10^-5 M for most compounds. The reported endpoint is percent growth (GI% or GIPRCNT), where numbers from 0 - 100% represent growth inhibition, and numbers from -100% - 0 represent cell death. For example, a value of 40 represents 60% growth inhibition. A value of 0 means no net growth occurred over the course of the experiment. A value of -40 indicates 40% of cells at the beginning of the experiment died by the end of the experiment. A value of -100 means all cells are dead at the end of the experiment.
NCI-60 Human Tumor Cell Lines Screen was performed using the standard one-dose NCI protocol, which is described in more detail at https://dtp.cancer.gov/discovery_development/nci-60/default.htm.
Compounds with GIPRCNT values below 10 were considered active. Activity score was based on GIPRCNT using the following formula: […]
Score is 0 for GIPRCNT values of 100 or above, 50 for GIPRCNT values of 0, and 100 for GIPRCNT values of -100.

| Structure (SMILES) | growth |
| --- | --- |
| Cc1nn(CC(=O)O)c2c1C(=O)CC(C)(C)C2 | 95.5% (inactive) |
| COC(=O)c1c2c(c(C)[n+]([O-])c1C)C(=O)C=C(NCc1ccc(F)cc1)C2=O | -41.1% (active) |
| O=C(N/N=C/c1ccc(OC(F)F)c(OC2CCCC2)c1)c1cnn2c1NC(c1ccccc1)C2 (stereo not given) | 80.6% (inactive) |
| COc1cc(-c2nc(SC(C)C)nc(Nc3cccc(C)c3)c2C#N)cc(OC)c1OC | 106% (inactive) |
| Clc1ccc2c(c1)C[C@H]1C[C@@H](c3cccs3)N2O1 | 69.8% (inactive) |
| CCCCCCCCCCCCCCNc1nc(CO)ncc1-c1ccc(C(F)(F)F)cc1 | 89.6% (inactive) |
| O=C(N/N=C(\CS(=O)(=O)c1ccccc1)c1cc2cc(Br)ccc2oc1=O)c1ccccc1 | 111% (inactive) |
| CSc1ccc(OC(C)=O)cc1C | 97.2% (inactive) |
| COc1ccc(/C=C2\SC(=O)N(CN3CCN(c4cc5c(cc4F)c(=O)c(C(=O)O)cn5C4CC4)CC3)C2=O)cc1 | 101% (inactive) |
| O=C(N/N=C/c1ccc2c(c1)OCO2)c1cnn2c1NC(c1ccccc1)C2 (stereo not given) | 73.7% (inactive) |
| O=C1C(OCCOc2ccccc2)=C(OCCOc2ccccc2)C(=O)c2ccccc21 | 102% (inactive) |
| COc1ccc(/C=N\N2CCOCC2)cc1OC1CCCC1 | 93.1% (inactive) |
| O=C(C[Si](CC(=O)c1cccc(C(F)(F)F)c1)CC(=O)c1cccc(C(F)(F)F)c1)c1cccc(C(F)(F)F)c1 | -27.9% (active) |
| COCCOC1=C(Cl)C(=O)c2ccccc2C1=O | -17.3% (active) |
| COc1cc(/C=N/NC(=O)c2cnn3c2NC(c2ccccc2)C3)cc(OC)c1OC (stereo not given) | 76% (inactive) |
| Nc1c(Br)cc(Br)cc1-c1n[nH]c(=O)[nH]c1=O | 54.6% (inactive) |
| O=C(CCCCCCC(=O)Nc1ccc2c(c1)/C(=C/c1ccc[nH]1)C(=O)N2)NO | -19.7% (active) |
| c1ccc(-c2n(Cc3ccc4ccccc4c3)c3ccccc3[n+]2Cc2ccc3ccccc3c2)cc1 | -40.4% (active) |
| COc1ccc(OC)c2ncccc12 | 72.2% (inactive) |
| Cc1ccc2c(N/N=C\c3ccco3)cc(C)nc2n1 | 40.4% (inactive) |

| Structure (SMILES) | growth |
| --- | --- |
| O=c1c2c(=NCCN3CCCC3)cc3c(=O)n(CCCN4CCOCC4)c(=O)c4c(-c5ccc(CN6CCCC6)cc5)cc(c(O)n1CCCN1CCOCC1)c2c4-3 | -16.4% (active) |
| O=C1CCC(N2C(=O)c3cccc(NCCOCCOCCNC(=O)c4cc5c(o4)C(=O)c4ccccc4C5=O)c3C2=O)C(=O)N1 (stereo not given) | 60.4% (inactive) |
| COc1ccc(S(=O)(=O)c2ccc(C(N)=O)cc2)cc1NC(=O)c1[nH]c(C)c2c1CCCCC2=O | 23.6% (inactive) |
| COc1nc2c(cc1S(=O)(=O)c1ccccc1)CCc1c-2cnn1-c1ccccc1 | 22.1% (inactive) |
| CC(C)(C)CC(C)(C)N(CSc1ccc(Cl)cc1)CSc1ccc(Cl)cc1 | 23.3% (inactive) |
| CCCCCCCCCCCCCCCC[N+]1(C)CCOCC1 | -15.3% (active) |
| CC1CCCCN1S(=O)(=O)c1ccc(CN=C=S)cc1 (stereo not given) | 60.8% (inactive) |
| COc1cc2nc(N3CCC[C@H](NC4=CC(=O)c5ccccc5C4=O)C3)nc(N)c2cc1OC | 75.8% (inactive) |
| Oc1cccc(Nc2nc(-c3ccccn3)cs2)c1 | 89% (inactive) |
| COc1ccc(-c2cc(=O)oc3c4c(ccc23)OCN(Cc2ccc(F)cc2)C4)cc1 | 47.8% (inactive) |
| Cc1c(C(=O)Nc2nc(-c3ccccc3)cs2)nnn1-c1ccccc1Br | 57.4% [50 µM] (inactive) |
| COc1cc(OCc2cccc(-c3ccc(C(O)c4nccs4)cc3)c2C)cc(OC)c1C=O (stereo not given) | 62.5% (inactive) |
| COc1cccc(C2C3=C(COC3=O)N(CCO)c3cc4c(cc32)OCO4)c1 (stereo not given) | 65.7% (inactive) |
| CCN(CC)c1ccc2c(c1)OS(=O)(=O)N=C2 | 85.4% (inactive) |
| CC(=O)Nc1ccccc1-c1n[nH]c(=O)[nH]c1=O | -10.8% (active) |
| Cc1c(C)n(CC(O)CNC2CCCCC2C)c2ccccc12 (stereo not given) | -60% (active) |
| O=C(CC(O)c1ccccc1)Nc1ccccn1 (stereo not given) | 77% (inactive) |
| O=C1N/C(=C\c2ccccc2)c2ncccc21 | 94.9% (inactive) |
| CCN1CCN(c2nc3ccccc3c3c(=O)c4cc(F)ccc4sc23)CC1 | 40.2% (inactive) |
| O=c1[nH]c(=S)c2c(n1CCCO)CCC2 | 109% (inactive) |
